The nature of assay [1]: ATG_CRE_CIS: Attagene CIS-FACTORIAL HepG2 Assay for human cAMP Responsive Element (CRE) binding protein 3 (AID 2282926). The following applies: HepG2 CRE cis-reporter, Attagene multiplexed mRNA; actives raise or lower the signal. Summed up:
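Readout: fluorescently labelled reporter transcripts resolved by capillary electrophoresis after RT-PCR, taken 24 h post-dosing in transfected HepG2. Endogenous transcription factor activity drives each cis-element reporter; gain or loss of signal fitted relative to DMSO control.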

The target of assay [2] is CCAAT/enhancer-binding protein beta (Homo sapiens) (UniProt P17676). The assay is described as follows: ATG_C_EBP_CIS: Attagene CIS-FACTORIAL HepG2 Assay for human CCAAT/Enhancer Binding Protein (C/EBP) beta (AID 2282927). Conditions: HepG2 Attagene cis-factorial transcription factor reporter; actives raise or lower the signal. Summed up:
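HepG2 transiently transfected with multiplexed reporter units under cis-regulatory promoters reporting endogenous C/EBPb activity. After 24 h exposure, reporter mRNA assayed by RT-PCR, fluorescent labelling, HpaI digestion and capillary electrophoresis; bidirectional fitting versus DMSO.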

The nature of assay [3]: ATG_DR4_LXR_CIS: Attagene CIS-FACTORIAL HepG2 Assay for human Liver X Receptor (LXR), DR4 submotif (AID 2282929). Conditions: HepG2 Attagene DR4 cis-reporter, mRNA transcription; actives raise or lower the signal. In outline:
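HepG2 cells transiently transfected with cis-promoter-driven multiplexed reporter units (DR4 element) were dosed for 24 h. Reporter mRNA was quantified by RT-PCR, fluorescent primer extension, HpaI digestion and capillary electrophoresis; bidirectional fitting versus DMSO baseline.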

Assay [4] can be described thus: ATG_AP_2_CIS: Attagene CIS-FACTORIAL HepG2 Assay for human Activator Protein 2 (AP-2) (AID 2282932). Conditions: HepG2 AP-2 cis-reporter, Attagene transcription factor profiling; actives raise or lower the signal. Summed up:
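Liver-derived HepG2 line, cis-reporter system measuring endogenous factors; 24 h dosing; reporter mRNA detected by fluorescent RT-PCR and capillary electrophoresis.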

Assay [5] is described as follows: ATG_BRE_CIS: Attagene CIS-FACTORIAL HepG2 Assay for human Bone Morphogenetic Protein (BMP) Response Element (BRE) (AID 2282933). Conditions: HepG2 BMP response element reporter, Attagene transcription factor profiling; actives raise or lower the signal. Summed up:
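Read-out: reporter mRNA induction quantified by RT-PCR and capillary electrophoresis after 24 h chemical exposure of transfected HepG2 cells. Endogenous factor activity on the BMP response element; gain or loss fitted against DMSO baseline.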

Assay [6] deals with Transcription factor E2F1 (Homo sapiens) (UniProt Q01094). The assay is described as follows: ATG_E2F_CIS: Attagene CIS-FACTORIAL HepG2 Assay for human E2F Transcription Factor 1 (AID 2282935). The following applies: HepG2 Attagene cis-reporter, E2F reporter RNA transcripts; actives raise or lower the signal. In outline: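 Liver-derived HepG2 cells expressing transfected promoter-driven reporter units received test chemical for 24 hours. Signal gains or losses were fitted bidirectionally against DMSO.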
Chain of Transcription factor E2F1 (Homo sapiens) (Q01094 whole entry, looked up): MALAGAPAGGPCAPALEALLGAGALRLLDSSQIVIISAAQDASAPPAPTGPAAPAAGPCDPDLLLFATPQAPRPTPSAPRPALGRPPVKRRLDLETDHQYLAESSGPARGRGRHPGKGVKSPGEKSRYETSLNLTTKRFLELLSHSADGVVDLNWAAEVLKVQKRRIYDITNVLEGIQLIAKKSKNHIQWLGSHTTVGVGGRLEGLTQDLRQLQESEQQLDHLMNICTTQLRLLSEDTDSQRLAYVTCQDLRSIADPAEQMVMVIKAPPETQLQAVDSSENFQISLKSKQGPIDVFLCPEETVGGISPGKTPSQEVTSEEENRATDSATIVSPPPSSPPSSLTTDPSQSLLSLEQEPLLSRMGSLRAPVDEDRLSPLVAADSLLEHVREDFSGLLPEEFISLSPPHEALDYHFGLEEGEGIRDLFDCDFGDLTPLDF

Assay [7] is described as follows: ATG_EGR_CIS: Attagene CIS-FACTORIAL HepG2 Assay for human Early Growth Response 1 (EGR1) (AID 2282938). Conditions: HepG2 Attagene CIS-FACTORIAL EGR reporter mRNA; actives raise or lower the signal. Summed up:
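HepG2 cells transiently transfected with cis-promoter-driven multiplexed reporter transcription units; reporter mRNA measured 24 h after compound dosing by RT-PCR, 6-FAM primer extension, HpaI digestion and capillary electrophoresis. Bidirectional fit versus DMSO baseline.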

Assay [8] can be described thus: ATG_M_19_CIS: Attagene CIS-FACTORIAL HepG2 Assay for M19 Transcription Factor (Internal Marker) (AID 2282939). The following applies: HepG2 Attagene CIS-FACTORIAL M19 internal marker reporter; actives raise or lower the signal. In outline: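 Readout: fluorescent reporter-transcript fragments by capillary electrophoresis after RT-PCR. Human HepG2 liver cells carried transfected MRTU constructs reporting endogenous transcription-factor activity; exposure 24 h. Gain or loss of signal fitted relative to DMSO.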

Assay [9] can be described thus: ATG_Ets_CIS: Attagene CIS-FACTORIAL HepG2 Assay for human Erythroblast Transformation Specific (ETS) (AID 2282941). The following applies: HepG2 ETS cis-reporter transcription, actives raise or lower the signal. Summed up:
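Multiplexed reporter transcript profiling: HepG2, 24 h treatment, total RNA to cDNA, PCR, 6-FAM labelling, HpaI cut, capillary electrophoresis. Gain- or loss-of-signal fitted against DMSO.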

Assay [10] deals with Hepatocyte nuclear factor 3-beta (Homo sapiens) (UniProt Q9Y261). Briefly: ATG_FoxA2_CIS: Attagene CIS-FACTORIAL HepG2 Assay for human Forkhead box A2 (FOXA2) (AID 2282942). The following applies: HepG2 cis-reporter transcription factor activity, 24 h; actives raise or lower the signal. Summed up:
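HepG2 cells transiently transfected with multiple cis-regulated reporter transcription units, dosed for 24 h. Reporter mRNA measured by RT-PCR, 6-FAM labelling, HpaI digestion and capillary electrophoresis; bidirectional fitting against DMSO baseline.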

Assay [11] in a line: ATG_FoxO_CIS: Attagene CIS-FACTORIAL HepG2 Assay for human Forkhead box O (FoxO) (AID 2282943). The following applies: HepG2 Attagene cis-reporter, FoxO element, mRNA; actives raise or lower the signal. Summed up:
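HepG2 cells transiently transfected with cis-element-driven reporter units report endogenous FoxO activity. After 24 h chemical exposure, reporter mRNA quantified by RT-PCR, fluorescent labeling, HpaI digestion and capillary electrophoresis; bidirectional fit versus DMSO.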

Assay [12] is described as follows: ATG_GATA_CIS: Attagene CIS-FACTORIAL HepG2 Assay for human GATA Binding Protein (AID 2282944). Conditions: HepG2 GATA cis-element reporter, Attagene multiplex mRNA; actives raise or lower the signal. Summed up:
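Read-out: fluorescent reporter mRNA fragments resolved by capillary electrophoresis after RT-PCR. Human liver HepG2 cells carried transiently transfected cis-regulated reporter constructs; chemicals incubated 24 h; gain or loss of signal fitted relative to DMSO.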

A short description of assay [13]: ATG_GLI_CIS: Attagene CIS-FACTORIAL HepG2 Assay for human Zinc Finger Protein GLI1 (AID 2282945). The following applies: HepG2, Attagene cis-factorial reporter mRNA, GLI element; actives raise or lower the signal. Summed up: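 Transiently transfected HepG2 cells report endogenous transcription factor activity via cis-element-driven reporter units. After 24 h compound exposure, reporter mRNA was measured by RT-PCR with capillary electrophoresis; bidirectional fitting against DMSO baseline.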

Assay [14] in a line: ATG_M_06_CIS: Attagene CIS-FACTORIAL HepG2 Assay for M06 Transcription Factor (Internal Marker) (AID 2282950). Conditions: HepG2 Attagene CIS-FACTORIAL M06 internal marker reporter; actives raise or lower the signal. In outline: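 Terse: HepG2, transient MRTU transfection (FuGene 6), 24 h dosing; total RNA, oligo(dT) RT, PCR, FAM label, HpaI cut, capillary electrophoresis; bidirectional fit vs DMSO baseline; background-control endpoint.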

A short description of assay [15]: ATG_MRE_CIS: Attagene CIS-FACTORIAL HepG2 Assay for human Metal Responsive Element (MRE) (AID 2282954). The following applies: HepG2 MRE cis-reporter transcription, Attagene multiplex; actives raise or lower the signal. Summed up: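 Measured here is mRNA induction from an MRE cis-element reporter in HepG2 after 24 h, quantified by fluorescence of labelled RT-PCR products on capillary electrophoresis; gain- and loss-of-signal fits use DMSO as baseline.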

Assay [16] deals with Paired box protein Pax-6 (Homo sapiens) (UniProt P26367). Briefly: ATG_Pax6_CIS: Attagene CIS-FACTORIAL HepG2 Assay for human Paired Box 6 (PAX6) (AID 2282956). The following applies: HepG2 CIS-FACTORIAL PAX6 reporter transcription, RNA readout; actives raise or lower the signal. Summed up:
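Values derive from bidirectional curve fitting of reporter mRNA signal relative to DMSO. HepG2 cells bearing transfected cis-regulated MRTUs were exposed for 24 h; transcripts were read by RT-PCR and capillary electrophoresis.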

Assay [17] can be described thus: ATG_PXRE_CIS: Attagene CIS-FACTORIAL HepG2 Assay for human Pregnane X Receptor Element (PXRE) (AID 2282957). Conditions: HepG2 Attagene CIS-FACTORIAL PXRE reporter, mRNA; actives raise or lower the signal. Summed up: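 Read-out: fluorescence of reporter-specific RT-PCR products resolved by capillary electrophoresis, fitted bidirectionally relative to DMSO. Human HepG2 liver cells carried transfected cis-promoter reporter units and were exposed to chemicals for 24 h.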

A short description of assay [18]: ATG_Sox_CIS: Attagene CIS-FACTORIAL HepG2 Assay for human SRY-box transcription factor (SOX) (AID 2282960). The following applies: HepG2 Attagene cis-factorial SOX reporter, mRNA; actives raise or lower the signal. Summed up: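 HepG2 cells transiently transfected with cis-element-driven multiple reporter transcription units, dosed 24 h; reporter mRNA measured by RT-PCR, FAM labelling, HpaI digestion and capillary electrophoresis. Bidirectional fit versus DMSO baseline.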

Assay [19] deals with Transcription factor Sp1 (Homo sapiens) (UniProt P08047). Briefly: ATG_Sp1_CIS: Attagene CIS-FACTORIAL HepG2 Assay for human Specificity Protein 1 (Sp1) (AID 2282961). The following applies: HepG2 Sp1 cis-reporter transcription, actives raise or lower the signal. In outline:
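HepG2 cells transiently transfected with multiple reporter transcription units driven by cis-regulatory elements; Sp1-responsive reporter mRNA measured 24 h after dosing by RT-PCR and capillary electrophoresis fluorescence, fitted bidirectionally against DMSO baseline.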

A short description of assay [20]: ATG_SREBP_CIS: Attagene CIS-FACTORIAL HepG2 Assay for human Sterol Regulatory Element Binding (SREBP) (AID 2282962). The following applies: HepG2 Attagene cis-factorial SREBP reporter, mRNA; actives raise or lower the signal. Summed up:
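Values derive from bidirectional curve fitting with DMSO as baseline. The underlying measurement is reporter mRNA from cis-element-regulated units in transiently transfected HepG2, quantified by RT-PCR and capillary electrophoresis after 24 h exposure.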

Our source for the outcome and AC50 values is PubChem BioAssay (EPA / NIEHS).

Activity calls are given as the source filed them. How the source made its calls: active means hit-call score of the fitted dose curve at least 0.9, where 1 is the maximum; inactive means score below 0.9.

Chain of Transcription factor Sp1 (Homo sapiens) (P08047 whole entry, looked up): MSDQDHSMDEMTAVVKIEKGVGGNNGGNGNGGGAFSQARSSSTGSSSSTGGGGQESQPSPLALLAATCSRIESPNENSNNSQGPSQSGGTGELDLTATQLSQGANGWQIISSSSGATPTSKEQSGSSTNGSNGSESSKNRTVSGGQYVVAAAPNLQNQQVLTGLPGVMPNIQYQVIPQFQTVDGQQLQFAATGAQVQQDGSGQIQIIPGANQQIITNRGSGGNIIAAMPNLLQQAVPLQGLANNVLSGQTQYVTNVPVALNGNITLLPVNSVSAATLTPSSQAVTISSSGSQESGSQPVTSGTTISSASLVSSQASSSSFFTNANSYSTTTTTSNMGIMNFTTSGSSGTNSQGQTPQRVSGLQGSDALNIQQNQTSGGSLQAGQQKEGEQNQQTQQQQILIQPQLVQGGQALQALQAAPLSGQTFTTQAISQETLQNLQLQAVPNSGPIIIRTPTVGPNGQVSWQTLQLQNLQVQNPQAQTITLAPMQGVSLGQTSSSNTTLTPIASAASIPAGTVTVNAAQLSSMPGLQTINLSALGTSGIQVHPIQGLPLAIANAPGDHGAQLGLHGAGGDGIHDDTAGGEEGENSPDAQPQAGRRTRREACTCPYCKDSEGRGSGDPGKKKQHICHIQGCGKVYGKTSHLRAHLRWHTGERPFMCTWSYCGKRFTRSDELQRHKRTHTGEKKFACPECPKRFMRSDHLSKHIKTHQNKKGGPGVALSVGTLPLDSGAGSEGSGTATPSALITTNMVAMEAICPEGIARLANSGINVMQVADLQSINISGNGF
Chain of Hepatocyte nuclear factor 3-beta (Homo sapiens) (Q9Y261 whole entry, looked up): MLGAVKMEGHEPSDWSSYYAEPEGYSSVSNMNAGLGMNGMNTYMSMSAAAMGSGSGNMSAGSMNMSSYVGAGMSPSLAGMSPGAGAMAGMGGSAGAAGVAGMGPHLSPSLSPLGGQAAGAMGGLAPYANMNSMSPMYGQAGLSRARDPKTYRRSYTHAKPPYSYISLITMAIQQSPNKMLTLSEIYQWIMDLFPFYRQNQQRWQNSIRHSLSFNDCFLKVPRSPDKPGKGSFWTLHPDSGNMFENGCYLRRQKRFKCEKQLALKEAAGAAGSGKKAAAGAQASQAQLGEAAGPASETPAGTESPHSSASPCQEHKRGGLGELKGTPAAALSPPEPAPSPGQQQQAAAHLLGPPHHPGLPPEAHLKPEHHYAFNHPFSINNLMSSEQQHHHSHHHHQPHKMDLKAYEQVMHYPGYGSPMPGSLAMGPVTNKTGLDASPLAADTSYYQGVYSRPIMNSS
Chain of CCAAT/enhancer-binding protein beta (Homo sapiens) (P17676 whole entry, looked up): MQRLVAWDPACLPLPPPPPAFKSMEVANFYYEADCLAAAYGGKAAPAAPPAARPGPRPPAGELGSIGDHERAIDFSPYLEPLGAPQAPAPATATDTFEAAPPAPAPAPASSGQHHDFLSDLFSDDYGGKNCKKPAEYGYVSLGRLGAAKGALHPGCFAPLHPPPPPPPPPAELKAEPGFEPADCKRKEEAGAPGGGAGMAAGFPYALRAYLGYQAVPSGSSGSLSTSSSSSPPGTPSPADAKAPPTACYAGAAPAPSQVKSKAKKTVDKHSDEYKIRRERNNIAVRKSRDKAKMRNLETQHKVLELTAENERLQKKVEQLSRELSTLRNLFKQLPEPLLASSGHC
Chain of Paired box protein Pax-6 (Homo sapiens) (P26367 whole entry, looked up): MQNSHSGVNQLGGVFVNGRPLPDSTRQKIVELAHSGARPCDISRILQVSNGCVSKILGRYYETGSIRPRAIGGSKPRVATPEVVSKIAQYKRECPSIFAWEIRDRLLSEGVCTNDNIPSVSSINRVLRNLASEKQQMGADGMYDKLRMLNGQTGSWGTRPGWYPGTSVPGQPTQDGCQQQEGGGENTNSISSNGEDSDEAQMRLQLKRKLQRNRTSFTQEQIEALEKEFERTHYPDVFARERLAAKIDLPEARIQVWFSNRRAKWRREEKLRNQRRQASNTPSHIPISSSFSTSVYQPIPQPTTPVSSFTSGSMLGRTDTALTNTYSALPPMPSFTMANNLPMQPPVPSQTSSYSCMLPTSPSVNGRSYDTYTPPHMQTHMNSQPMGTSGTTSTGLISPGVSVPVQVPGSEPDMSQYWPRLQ

With `Oc1ccc(Cl)cc1`, the result in assay [1], in [2], in assay [3], in [4], in assay [5] and in [6] was inactive. In addition, the result in [7], in assay [8], in assay [9], in assay [10], in assay [11] and in [12] was inactive. Further, the molecule was classed as inactive in [13], in assay [14], in assay [15], in assay [16], in [18] and in [19]. For the same molecule, the molecule was classed as inactive in assay [20]. In assay [17], the AC50 (commonly the midpoint of the concentration-response curve, whichever way the signal moves) was 27.9 µM (active).

As for `COc1ncc(F)c2nc(S(=O)(=O)Nc3c(F)cccc3F)nn12`, the outcome in assay [1], in assay [2], in assay [3], in assay [4], in assay [5] and in assay [6] was inactive. The molecule was called inactive in assay [7], in assay [8], in assay [9], in assay [10], in assay [11] and in assay [12]. The call in [13], in assay [14], in [15], in [16], in [18] and in assay [19] was inactive. In assay [20], the call was inactive. Further, the AC50 in [17] is 15.3 µM (active).

Take `COCC(=O)N(c1c(C)cccc1C)N1CCOC1=O`: the call in assay [1], in [2], in assay [3], in [4], in [5] and in [6] was inactive. Also, the call in assay [7], in assay [8], in [9], in assay [10], in [11] and in assay [12] was inactive. Further, the result in assay [13], in [14], in assay [15], in assay [16], in [18] and in assay [19] was inactive. The result in assay [20] was inactive. In [17], the AC50 is 29.9 µM (active).

As to `C=C(Cl)Cl`, the molecule was called inactive in [1], in assay [2], in assay [3], in [4], in assay [5] and in assay [6]. Besides, the call in assay [7], in [8], in assay [9], in assay [10], in assay [11] and in assay [12] was inactive. Besides, the molecule was called inactive in assay [13], in [14], in [15], in assay [16], in [18] and in assay [19]. In addition, in [20], the call was inactive. Moreover, the concentration at half-maximal activity (AC50) in assay [17] is 50.8 µM (active).

With `O=C(O)CCCc1ccc(N(CCCl)CCCl)cc1`, the outcome in assay [1], in assay [2], in [4], in assay [5], in [6] and in assay [7] was inactive. Further, the result in assay [8], in assay [9], in [10], in [11], in [12] and in assay [13] was inactive. Further, the outcome in [14], in assay [15], in [16], in assay [17], in assay [18] and in assay [19] was inactive. Further, the outcome in assay [20] was inactive. Moreover, in [3], the AC50 was 112 µM (active).
